According to the supplement of paper PMC11417369:
Over roughly 25,000 sequences, “ln(normalized median fluorescence intensity)” has its median near 7.1; the highest 2% begin near 10. The sample holds the highest values, similar sequences and a random draw of the others, so the mix is not that of the screen.

What follows are sequences tested on PfSIP2 AP2 domain 1 (GST-tagged) (assay: gcPBM binding intensity (ln(normalized median fluorescence intensity)); higher = stronger DNA binding).
In short: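 GST-fused DNA-binding domains of P. falciparum, expressed in E. coli, were applied at about 25 μg on average for 1 h to an Agilent 4 × 180k array of primer-extended double-stranded 36-bp intergenic genomic probes and negative controls. Binding intensity is the highest Masliner-normalised natural-log median intensity across replicate spots of either probe orientation, measured with Alexa488 anti-GST antibody and a 488 nm scan.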

Sequence | gcPBM binding intensity (ln)
TATTTATTTTTTTTTGTGCACTTAATATAATCTTAC | 10.4
ATATATATGTATATGTGTACTTATATTTGTCATTTT [XGTACX_site1317] | 7.11
TTTTTTTTTGTTATGTTGCACTTTGCCATATTATTA [GTGCAC_site9844] | 7.93
TATTATTATTTTATGGTGCAAAAAAAAAAAAAAAAA | 10.6
TTGTTATTCCACCGTTGTACAGTTATATACATACAC [XGTACX_site8296] | 7.31
TGCAAGCTTATATAGGTGCACATGTATACGTGTTCA | 11.3
TTTTTATTTTATAATATATTCCTTTTCCTTTCTTTC [CACACA_negctrl_site245] | 6.64
TTTTTTTCTAATTATGCACACATATCAAAATATTCA [CACACA_site8886] | 10.3
TTCTTGTTCCTGAAAGTGCATATAACAAAAATAACA [GTGCAC_site9635] | 9.52
TTTTATATTTTAAGAGTGCATTTTATATCTTTTTCT | 8.74
TATTGAATAAAATGCACACGCATGCGTTATTTATTA [CACACA_site3479] | 6.9
CATTTTGTAAGATATGCACACATGGATCATATTTTA [CACACA_site423] | 6.94
GACAATTATATGTAGGTGCATATACAAATTTTTTAA | 10.9
TTTTTCTTTTTTTTTTTAATAATATATAACAAATTT [CACACA_negctrl_site1724] | 6.81
GATTTTTAAAATATCACACATAAAAAAAAAAAAAAA [CACACA_site5516] | 6.96
ATAATATATACTATATGTACATATCTTTTCCTCTTT [XGTACX_site5553] | 7.1
TTAAATAAAAGGTTTAGTACTTAAAATAAGAAATGA [XGTACX_site6341] | 6.91
TATATATATATATATGTGCACATATTTATATGTTTT | 9.47
ACTCTATACATCTAATGTACATGGAAAAAAAAATTC [XGTACX_site733] | 7.28
AATAATATATGGTGTACACAAAAGTATAAATAATTT [CACACA_site5338] | 7.15

Sequence | gcPBM binding intensity (ln)
CATATATAAATATGTATGCACTTTAACAAAATGTAT | 7.74
ATAATTTCAATATTTAATATCATATATATATATTTT [GTGCAC_negctrl_site713] | 6.94
TGTAATATGAAATGTGTACACACGCACCCACAAAAA [CACACA_site8948] | 10.9
TTTAATCATATGTTATATAATAAGCCCCCCCCCCAA [CACACA_negctrl_site486] | 10.2
CTTCTTATTTTCTAATGTACGTACAAATCATTTATA [XGTACX_site2176] | 8
TAATAAAAAAAGTGCACACACATAATATATATATAT [CACACA_site3340] | 10.4
AATATATAGAGAGATATGCACACTGTATGAATGCAC [CACACA_site2677] | 10.3
TATTCAGGTCCAATGGTGCAATATATTTTTGTAATA [GTGCAC_site9607] | 10.5
ACAAAATAATTGTTTACACACCCATTTGTAATTTTA [CACACA_site3615] | 6.88
ATGTATTTATTATTTAGTACACATTATTTTCTTATA [XGTACX_site6365] | 7.05
AAGAATATATAGGACACACATACAATAATAAATATA [CACACA_site4119] | 7.25
AATATAAATAAAAACACACACAATGGTACATATATA [CACACA_site3671] | 7.02
TAATATTTATGTTAATGTACAAAAAAACAAAACAAA [XGTACX_site301] | 7.09
TAAAATAATTTATGCATACACACATATATATATATA [CACACA_site4021] | 9.23
AGTTTTATATAAGCTTGTACTTAATATTATTAAGTA [XGTACX_site5919] | 6.99
TATTTATTTATGTGTTGTACAAATAAATAGAGGTAT [XGTACX_site6408] | 7.35
TTAATTTATAAAAACACACACAGGTAAAAAGGTGCA [CACACA_site1177] | 9.31
GAATTTATGAACTGTGCATGTAAAAAAAACAACAAA [TGCATGCA_site449] | 8.15
TTTATGAAACAGTGCACACATAAAAATATATACATA [CACACA_site2992] | 11
TATAATAATATTATAGTGCATATTATTTATATATAA [GTGCAC_site9820] | 8.67

Sequence | gcPBM binding intensity (ln)
TAAATGTTTCTCAAAAGTACACATGTGATATTTCTT [XGTACX_site2065] | 6.84
TTAAAAGAATATAATGCACACATTATTTTATTTTAT [CACACA_site3772] | 7.03
TTTTCATTTGTGACAGTGCAAAATGTTATATTAAAA [GTGCAC_site9647] | 8.57
GGTATATTAAAATAGGTGCATAAAACTAAGAGAAAA [GTGCAC_site9781] | 11
TATATAATATATATAGTGCATAAGTTCAAAAGAATA [GTGCAC_site9805] | 8.73
AAGGCAAGCACTTAAACATGCATATAATAATATCAT [TGCATGCA_site698] | 7.36
AACAATAAAAATAATTGTACAAGTCTAAAAAAAATT [XGTACX_site20] | 6.86
TGAGCACAAATACAGGTGCATATAAAATATATGACG | 10.5
TAAAAAAAAACATATACACACAAAAACGTACACATA [CACACA_site1354] | 7.29
TATGTATGTTAGTGTGCACACATAAATATTATATAT [CACACA_site9121] | 9.26
ATCATTTGCATACGCACACACACATAAAAAGAAAAA [CACACA_site355] | 7.54
CTTTTATGAAACAGTGCACACATAAAAATATATACA [CACACA_site8981] | 11.3
AAAATAAATAAATATACACACCATATATATATTTTT [CACACA_site5573] | 6.88
ATCTCTACAAAGTGCACACACGTAAAAACATATATA [CACACA_site6046] | 10.8
TTTATTTGTGCATATACACACTTAAATATGTTTATT [CACACA_site7772] | 7.65
ATTTTTATGTTGAAAAGTACTTGAATCCCATGTAAC [XGTACX_site4453] | 7.09
CCATTTTAAATATGCACACAGATGCACTAACACATT [CACACA_site5099] | 10.5
ATATGTATGTATTTATTATTGTGCATTGTATTTATA [CACACA_negctrl_site664] | 7.44
